About 83,000 compounds went through this panel and 20% of them were active in at least one assay; those are over-represented in the sample as a whole.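 Note: values are percent growth. 100 is the growth of untreated cells, values between 100 and 0 indicate rising inhibition; between -100 and 0 indicates cell death.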 Values without a mark were called inactive. Active and inactive are the calls of the source. Rule for the calls: active = growth percent below 10; inactive = the rest.

The assay deals with HL-60(TB) leukemia. The assay can be described thus: NCI-60 one-dose screen, 48 h (100 = growth as untreated, 0 = no growth, -100 = all killed). The following applies: 10 µM unless noted.
With `N#Cc1c(-c2ccc(Cl)cc2)nc(N=Nc2c(O)[nH]c3ccc(Cl)cc23)nc1N1CCOCC1`, the growth was 104%.
As for `CCCCCCc1nc2nc(Cl)c(Cl)nc2[nH]1`, the growth is 39.6%.
Under `O=CN1N=C(c2cccc(Nc3ccnc4cc(Cl)ccc34)c2)CC1c1ccc(Cl)cc1` (stereo unspecified) stands -4.94% (active).
On to `CC(=O)OCCOc1cc(Cl)c(Cl)cc1Cl`, for which the growth was 77.3%.
The figure for `Cn1c2c(c3ccc(-c4ccn[nH]4)cc3c1=O)C(=O)c1ccccc1-2` is -17.7% (active); for `COc1ccc(C/C(C)=C(/c2ccc(OCCN3CCCCCC3)cc2)c2ccc(OC(=O)c3ccccc3)cc2)cc1` it is 68.7%.
Under `Cc1ccc(-n2cc(-c3ccccc3)c3c2N=NN2CCN=C32)cc1` stands 101%; under `O=C(c1ccc(C(F)(F)F)c(Cl)c1)N(Cc1ccc(Cl)cc1)c1ccc(-c2cc(C(F)(F)F)[nH]n2)c(O)c1`, -14.9% (active).
In the case of `Cc1cc(C)c2nc3nc(C)cc(C)c3c(N)c2c1`, the growth was 45.8%.
As to `C=C(C)[C@@H]1CC[C@]2(C(=O)N3CCN(C)CC3)CC[C@]3(C)[C@H](CC[C@@H]4[C@@]5(C)CC[C@H](OCCC#N)C(C)(C)[C@@H]5CC[C@]43C)[C@@H]12`, the growth was 73.8%.
For `O=C1NC2(Nc3ccccc31)C(=O)Nc1c(Cl)cc(Cl)cc12` (stereo unspecified), the growth was 106%.
For the compound `CCCC(CCC)NCC(O)c1cc(-c2ccc(C(F)(F)F)cc2)nc(C(F)(F)F)c1` (stereo unspecified), the growth was -46.3% (active).
`COC(=O)c1nc(N)nc(C(=O)OC)c1C(=O)c1cccc2ccccc12`: the growth was 107%.
On to `NCCNc1nc2ccccc2c2c(=O)c3cc(F)cc(Cl)c3sc12`, for which the growth was -42.8% (active).
`CC(=O)c1nc2ccccc2n1CCn1cc(CC(N)C(=O)O)c2ccccc21` (stereo unspecified): the growth was 100%.
As to `CC[C@@H](C)[C@H](NC(=O)Cn1cc(CNC(=O)[C@@H](NC(=O)OCc2ccccc2)C(C)C)nn1)C(=O)O`, the growth is 113%.
Turning to `CCOC(Cc1c(N)[nH]c(=S)[nH]c1=O)OCC`, the growth was 90.3%.
Regarding `COc1cccc(-c2nn(-c3ccccc3)cc2-c2ccnc(NCCNC(=O)Nc3ccccc3)c2)c1`, the growth is 19.9%.
As for `COc1cc(NCCCCCN=C(N)NC(N)=NC(C)C)c2ncccc2c1`, the growth was 1.51% (active).
For `CCCN1C(=O)/C(=c2\sc3n(c2=O)C2C(NN=3)N(CC)C(=O)N2CC)c2ccccc21` (stereo unspecified), the growth is -40.8% (active).
For `Cc1ccc2nc(-c3cc4c([nH]c5ccccc54)c(-c4ccc(F)c(F)c4)n3)[nH]c2c1`, the growth is 48.5%.
As for `CNC(=O)NCC1OC(n2cnc3c(NC(=O)Nc4ccccc4)ncnc32)C2OC(C)(C)OC12` (stereo unspecified), the growth is 83.9%.
On to `C#C[C@]1(O)CC[C@H]2[C@@H]3CC=C4c5nc(N)sc5CC[C@]4(C)[C@H]3CC[C@@]21C`, for which the growth is 87.5%.
The figure for `Nc1ccc(S(=O)(=O)O)c2cc(S(=O)(=O)O)cc(O)c12` is 99.2%; for `Cc1ccc(C(C)C)cc1NC(=O)Nc1ccc([N+](=O)[O-])cc1` it is -8.6% (active); for `COc1ccc(-c2ccc(-c3ccc(C(=N)N)nc3)s2)cc1` it is -47.3% (active).
